From PubChem
Most compounds without a hit are left out; they make up all but 7.4% or so of the library.
ELG1 genotox – qHTS screen for small molecules that induce genotoxicity in human embryonic kidney (HEK293T) cells expressing luciferase-tagged ELG1 | HEK293T ELG1-luciferase reporter, luminescence, 16 h | Potency, µM (top dose mostly 46 µM), for the others: top-dose activity change, positive = activation, actives largely listed as activators | 1.3% of 330,000 active | AID 504466, 2011; note: % of control where 0% means no effect; nearly all actives have a fitted effect of over 60% in size
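Reporter readout depends on ELG1 protein level, which increases with genetic stress. After 16 hr compound exposure at 37 °C, luciferase activity was quantified using ONE-Glo.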
FLuc modulator – qHTS profiling assay for firefly luciferase inhibitor/activator using purifed enzyme and Km concentrations of substrates (counterscreen for miR-21 project). purified FLuc, Km substrates, luminescence inhibition. Potency, µM (doses to about 57.5 µM), for inactives: top-dose activity change, negative = inhibition, most hits filed as inhibitors. 6.9% of 360,000 active. AID 588342, 2011;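 note: plate controls were vehicle for no effect and reference inhibitor for full effect; nearly all actives have a fitted effect of over 55% in size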
Target sequence (P08659 whole entry, looked up): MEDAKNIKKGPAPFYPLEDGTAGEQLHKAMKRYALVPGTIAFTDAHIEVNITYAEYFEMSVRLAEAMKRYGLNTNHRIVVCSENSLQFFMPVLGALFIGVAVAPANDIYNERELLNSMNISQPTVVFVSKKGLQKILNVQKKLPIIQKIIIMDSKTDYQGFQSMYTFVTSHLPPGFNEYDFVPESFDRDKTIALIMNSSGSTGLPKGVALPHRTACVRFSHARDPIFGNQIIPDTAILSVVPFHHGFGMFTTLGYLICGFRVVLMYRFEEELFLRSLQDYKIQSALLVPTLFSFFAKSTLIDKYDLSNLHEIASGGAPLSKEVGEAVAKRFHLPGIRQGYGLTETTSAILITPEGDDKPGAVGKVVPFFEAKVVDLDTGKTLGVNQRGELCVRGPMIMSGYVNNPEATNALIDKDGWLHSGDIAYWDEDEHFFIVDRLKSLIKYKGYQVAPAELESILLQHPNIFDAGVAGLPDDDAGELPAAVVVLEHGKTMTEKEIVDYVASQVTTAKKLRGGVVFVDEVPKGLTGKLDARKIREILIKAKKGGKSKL
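Purified P. pyralis luciferase (10nM final) with 10uM D-luciferin and 10uM ATP (Km levels) in 50mM Tris acetate pH 7.5, 10mM Mg acetate, 0.01% Tween-20, 0.05% BSA; qHTS 6-point titration, ~60 µM downward; luminescence read.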
Luc counter – Counterscreen for Luciferase (Kinase-Glo TM) Inhibition; Luciferin 4-monooxygenase (Photuris pensylvanica), Q27757; Kinase-Glo luciferase, ATP luminescence, 8 min; Potency, µM (highest dose often 38.3 µM), for the others: top-dose activity change, negative = inhibition, actives largely listed as inhibitors; 0.28% of 200,000 active; note: % is set by controls: 0 for no effect and ±100 for the full control effect; nearly all actives have a fitted effect of over 60% in size
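Light output from Kinase-Glo luciferase with luciferin and 10 uM ATP in 50 mM imidazole pH 7.2, KCl, MgCl2, Tween 20, BSA; compound pin-delivered, 8-min ambient incubation, then luminescence read.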
Rab9 promoter act – qHTS Assay for Rab9 Promoter Activators. AID 485297, 2010. 2.8% of 320,000 active. Potency, µM (series often up to 9.22 µM), for inactives: at the top dose activation, negative = inhibition, actives largely listed as activators. Huh7 Rab9 promoter-luciferase reporter, luminescence, 24 h; note: % of control where 0% means no effect; nearly all actives have a fitted effect of over 60% in size
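Rab9 promoter-driven luciferase in stably transfected Huh7 cells; 1500 cells/well rested 2 h, exposed to compound in DMSO for 24 h at 37 °C, 5% CO2. Luminescence read 10 min after adding luciferase reagent at ambient temperature.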
SMN2 splice enh – qHTS Assay for Enhancers of SMN2 Splice Variant Expression; 2.8% of 210,000 active; Potency, µM (doses to about 46.1 µM), inactives show top-dose activity change, positive = activation, usual class: activators; HEK293 SMN2-luciferase splicing reporter, luminescence, 30-36 h; note: % of control where 0% means no effect; nearly all actives have a fitted effect of over 55% in size
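HEK293 cells carry an SMN2 minigene-luciferase reporter in which exon 7 inclusion puts luciferase in frame. Cells were seeded at 2000 cells/well, attached for 10-12 hours, then exposed to compounds for 30-36 hours at 37C before ONE-Glo luminescence.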
NPC1 prom act – qHTS Assay for NPC1 Promoter Activators. AID 485313, 2010. 2.4% of 320,000 active. Huh7 NPC1 promoter luciferase reporter, 24 h. Potency, µM (highest dose often 9.22 µM), for the others: top-dose activation, hits mostly activators; note: % of control where 0% means no effect; nearly all actives have a fitted effect of over 60% in size
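In 1536-well qHTS, Huh7 cells harboring an NPC1 promoter–luciferase construct received compound for 24 h; activation was quantified by luminescence following luciferase reagent addition.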
Active calls of the source: *; ? = inconclusive; . = no result shown; [ ] = dose if it differs, or a comment. Calls come from the whole dose curve; as a rule, active = well fitted curve in the direction sought with a large enough effect; inconclusive = small, poorly fitted or top-dose-only effect, or another doubt; inactive = no such curve, though single readings can be large; an effect the other way counts as inactive or inconclusive. Potency is the fitted concentration of half-maximal effect.

SMILES	ELG1 genotox	FLuc modulator	Luc counter	Rab9 promoter act	SMN2 splice enh	NPC1 prom act
COc1ccc2nc(N(Cc3cccnc3)C(=O)CCc3ccccc3)sc2c1	.	2%	.	.	.	.
COc1cc(OC)cc(C(=O)Nc2cc(C)on2)c1	3%	4%	.	-2%	.	-1%
O=C(c1ccccc1)c1ccc2nc(-c3ccco3)c(-c3ccco3)nc2c1	12%	5.4µM*	-4%	?	7%	24%
CSc1ccccc1C(=O)Nc1ccc2c(c1)CCC2	?	15µM*	.	2%[1.84 µM]	.	?
COc1ccc(NC(=O)CN(C)C(=O)c2cc(-c3ccco3)nc3ccccc23)cc1	-9%	17µM*	.	-1%	.	-3%
CCCCC(=O)Nc1cc(C)c(NC(=O)c2cccs2)cn1	-1%	0%	1%	-2%	.	-5%
O=C(Nc1nc2ccccc2s1)c1cccc(N2C(=O)CCC2=O)c1	-7%	-1%	.	4%	.	-5%
CCOC(=O)C1CCCN(C(=O)c2nn(-c3ccc(C)cc3)c(=O)c3c2c2ccccc2n3C)C1 (stereo not given)	.	-2%	.	.	4%	.
CC(C)(C)c1ccc(C(=O)Nc2ccc(N3CCOCC3)cc2)cc1	-9%	?	0%	-8%	-25%	-2%
CC(C)c1nn2c(=O)cc(COC(=O)c3ccc(NC(=O)COc4ccccc4)cc3)nc2s1	.	2%	.	.	.	.
O=C(CSc1ccc(-c2ccc(F)cc2)nn1)N1CCCCC1	9%	?	4%	23%	4%	20%
O=C(COc1ccc(Br)cc1Cl)c1ccc[nH]1	12%	19µM*	-1%	4µM*	?	?
C=CCn1c(SCc2ccc(C#N)cc2)nnc1-c1cccc(Cl)c1	-11%	2%	-1%	-7%	-25%	-4%
N#C/C(=C/c1ccc(N2CCCCCC2)o1)c1ccc(Cl)cc1	?	9.5µM*	-3%	4µM*	1%	26%
O=C(COCc1cc(-c2cccs2)on1)NC1CCCCC1	2%	0%	.	0%	.	-4%
COc1cccc2cc(C(=O)Nc3ccc(F)c(F)c3)c(=O)oc12	.	0%	.	.	2%	.
O=C(Nc1ccccn1)c1ccc(S(=O)(=O)N2CCCCC2)cc1	9.2µM*	13µM*	.	?	.	?
COc1cc(NC(=O)c2ccc(N)nc2)cc(C(=O)Nc2cccc(C(F)(F)F)c2)c1	7%	7.6µM*	.	3%	.	2%
O=C(Nc1ccc(Cl)cc1F)c1ccccc1Br	?	11µM*	-3%	2.2µM*	11µM*	1.8µM*
Clc1cccc(Cl)c1C(Nc1nncs1)Nc1nncs1	.	.	-7%[7.66 µM]	.	4%[9.22 µM]	.
O=C(Cc1ccccc1)NC(=S)Nc1ccc2oc(-c3ccccc3)nc2c1	?	?	0%	?	11µM*	?
Oc1ccc(Cl)cc1-c1cc(-c2ccccc2)n[nH]1	12%	?	3%	-4%	16%	-7%
O=C(Nc1ccc(CN2CCOCC2)cc1)c1cccs1	?	12µM*	-3%	3.2µM*	13µM*	?
CCN(CC)c1ccc2cc(-c3nnc(-c4ccncc4)o3)c(=O)oc2c1	?	?	0%	?	11µM*	?
Cn1ncc(C(=O)N2CCN(c3ccc(F)cc3)CC2)c1C1CCN(C(=O)OC(C)(C)C)CC1	.	0%	.	.	.	.
COc1ccc(OCc2cc(C(=O)N3CCN(C4CCCC4)CC3)no2)c(Cl)c1	?	21µM*	.	?	.	3.2µM*
CN(C(=O)CSc1nnc2[nH]c(=O)cc(-c3ccccc3)n12)c1ccccc1	.	19µM*	.	.	.	.
Cc1ccc(CSc2c(C)cnc3c2c(=O)n(C)c(=O)n3C)cc1	.	4%	.	.	.	.
CCOc1ccc(NC(=O)CCc2ccc(C)o2)cc1	9%	-18%	.	-3%	.	15%
